High-throughput results as filed in PubChem BioAssay.
TDP1 cell CPT = qHTS for Inhibitors of human tyrosyl-DNA phosphodiesterase 1 (TDP1): qHTS in cells in presence of CPT. chicken DT40 Tdp1-/-;hTDP1 cells + 20 nM CPT, ATP luminescence, 48 h. Potency, µM (highest dose often 46.2 µM), without a hit: top-dose activity change, negative = growth inhibition, actives largely listed as inhibitors. 420,000 tested, 12% active. AID 686979, 2013; note: potency is the fitted concentration of half-maximal effect; nearly all actives have a fitted effect of over 55% in size
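Chicken DT40 Tdp1-/- cells stably complemented with human TDP1 were seeded at 400 cells/well in medium containing 20 nM camptothecin, exposed to pin-transferred compounds, and grown at 37 °C for at least 48 hr. Viability was read as ATP luminescence.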
HT1080 IDH1KD tx = qHTS for induction of synthetic lethality in tumor cells producing 2HG: qHTS for the HT-1080-IDH1KD cell line; HT-1080 IDH1 knockdown viability, ATP luminescence, 48 h; Potency, µM (titrated, usually from 46.1 µM), without a hit: at the highest dose activity, negative = toxicity, hits mostly cytotoxic; 360,000 tested, 2% active;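 note: potency is the fitted concentration of half-maximal effect; 0% = DMSO wells and -100% = cell-free medium wells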
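Cytotoxicity counter-line: IDH1KD HT-1080, 48 h, CellTiter-Glo. Curves classed by r2, magnitude and activity.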
ELG1 repair inh = qHTS screen for small molecules that inhibit ELG1-dependent DNA repair in human embryonic kidney (HEK293T) cells expressing luciferase-tagged ELG1. HEK293T ELG1-luciferase reporter, luminescence, 16 h; DNA damage induced by 5-fluorouridine. Potency, µM (top dose mostly 46.1 µM), without a hit: at the top dose activity change, negative = inhibition, most hits filed as inhibitors. 330,000 tested, 2.3% active; note: potency is the fitted concentration of half-maximal effect; nearly all actives have a fitted effect of over 55% in size
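Quantitative HTS, concentration-response format. 2,000 cells/well co-treated with 5-fluorouridine and compound, 16 hr in 5% CO2 at 37 °C; ONE-Glo luminescence read after 30 min.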
TDP1 cell noCPT = qHTS for Inhibitors of human tyrosyl-DNA phosphodiesterase 1 (TDP1): qHTS in cells in absence of CPT; Potency, µM (top dose mostly 46.2 µM), for the others: top-dose activity change, negative = growth inhibition, hits mostly inhibitors; AID 686978, 2013; 420,000 tested, 15% active; DT40 Tdp1-/- hTDP1 cells, no CPT, ATP luminescence, 48 h; note: potency is the fitted concentration of half-maximal effect; nearly all actives have a fitted effect of over 55% in size
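No-CPT arm: Tdp1-/-;hTDP1 DT40 cells (400/well) plus compounds, incubated ≥48 hr at 37 °C. Readout CellTiter-Glo luminescence.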
IL1B secr inh = qHTS for Inhibitors of Inflammasome Signaling: IL-1-beta AlphaLISA Primary Screen; THP-1 LPS/ATP IL-1B secretion, AlphaLISA, 16 h; active compounds read low; activity change, % at 57.5 µM; AID 743279, 2014; 360,000 tested, 4.7% active; in the data active = activity change below about -50%; inconclusive = mostly about -30% to -49%
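Secreted IL-1B measured by AlphaLISA bead assay after 16 h compound exposure of THP-1 cells; compounds (final up to 57.5 uM) added 1 h before LPS (250 ng/mL) and ATP (1.25 mM) stimulation; lower signal means less secretion.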
HT1080-NT tox = qHTS for induction of synthetic lethality in tumor cells producing 2HG: qHTS for the HT-1080-NT fibrosarcoma cell line; HT-1080-NT fibrosarcoma viability, CellTiter-Glo ATP luminescence, 48 h; Potency, µM (doses to about 46.1 µM), for the others: top-dose activity, negative = less viability, actives largely listed as cytotoxic; AID 686970, 2013; 360,000 tested, 1.6% active;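 note: NT is the 2HG producing partner of a matched IDH1 knockdown line; potency is the fitted concentration of half-maximal effect; 0% = DMSO-treated cells and -100% = media-only wells without cells; nearly all actives have a fitted effect of over 55% in size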
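Viability by CellTiter-Glo luminescence after 48 h compound exposure at 37C of HT-1080-NT cells (750/well, RPMI, 5% FBS). % activity scaled between DMSO wells and medium-only wells, then curve-fitted and categorized by curve class.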
* marks the source's active call; other numbers are inactive results; ? = inconclusive; . = no result shown; [ ] = remark or other dose. Hits are enriched below; roughly 19% of the tested compounds scored in any of these assays. Unless noted, calls come from the whole dose curve; as a rule, active = well fitted curve in the direction sought with a large enough effect; inconclusive = small, poorly fitted or top-dose-only effect, or another doubt; inactive = no such curve, though single readings can be large; an effect the other way counts as inactive or inconclusive. Unless noted, % is set by controls: 0 for no effect and ±100 for the full control effect.

SMILES	TDP1 cell CPT	HT1080 IDH1KD tx	ELG1 repair inh	TDP1 cell noCPT	IL1B secr inh	HT1080-NT tox
COc1ccccc1NS(=O)(=O)c1ccc(C(=O)N2CCN(c3ccccn3)CC2)cc1	23µM*	3%	?	13µM*	0	7%
COc1ccc(CCN(C)c2ccc(C(N)=O)cc2[N+](=O)[O-])cc1OC	29µM*	-8%	?	-15%	-20	0%
CSCCC(NS(=O)(=O)c1ccc2c(c1)OCCO2)C(=O)N(C)Cc1ccc(C)cc1 (stereo not drawn)	?	5%	-22%	15µM*	7	0%
Cc1ccc(-c2cc(C(=O)N3CCN(S(=O)(=O)c4ccc(Br)s4)CC3)[nH]n2)c(C)c1	12µM*	.	.	18µM*	.	.
COc1ccc(CSc2cccc3cccnc23)cc1[N+](=O)[O-]	?	-1%	28%	16µM*	-3	-2%
CCOC(=O)C1(C)CCCN1C(=O)c1csnn1 (stereo not drawn)	-11%	-2%	.	12%	22	15%
Cc1ccc(S(=O)(=O)NCCCNS(=O)(=O)c2ccccc2Br)cc1	-4%	9%	-1%	?	-6	0%
COc1ccc(CCN(C)Cc2ccc(OC)c(OCc3ccccc3)c2)cc1OC	?	?	-25%	23µM*	-21	-8%
CC(=O)N1CCN(c2ccc(NCc3cccs3)cc2)CC1	-19%	4%	2%	-28%	6	15%
COc1cccc(N2CCN(c3nc(C)cc(C)c3C#N)CC2)c1	-21%	1%	?	?	-12	6%
COCC(=O)N1CCC[C@@]2(CCN(C(=O)Nc3ccc(OC)cc3)C2)C1	-11%	.	.	1%	.	.
CCOc1ccc(-c2cc(NC(=O)Nc3ccc(Cl)cc3)c(C(=O)OC)s2)cc1	?	.	.	21µM*	.	.
CCn1c(O)c(N=NC(=O)c2ccc(CSc3nncn3C)cc2)c2ccccc21	?	1%	?	15µM*	0	-7%
O=c1c(Br)c(N2CCCCC2)cnn1-c1ccccc1	2%	8%	?	1%	-8	5%
O=C(Nc1ccc2ncccc2c1)c1ccccc1Br	-21%	0%	?	?	-23	-11%
COC(=O)CCCC1=CC2=C(c3ccccc3)C(=O)C(C)(OC(=O)C3CCCC3)C(=O)C2=CN1Cc1ccc(OC)cc1 (stereo not drawn)	23µM*	-9%	-4%	?	-15	-8%
O=C1CCCCc2sc(Br)c([N+](=O)[O-])c2N1	12µM*	?	?	12µM*	-105*	?
CCN1C(=O)c2ccccc2S(=O)c2ccc(C(=O)NCCN(CC(C)C)CC(C)C)cc21 (stereo not drawn)	?	0%	-4%	23µM*	?	-6%
OC(c1ccc2c(c1)CN(Cc1cccn1-c1ncccn1)CCO2)C1CCCCC1 (stereo not drawn)	7%	.	.	-23%	.	.
CCCCCCn1nc(C(=O)Nc2nc3c(s2)CCCC3)c2ccccc2c1=O	15µM*	11%	?	?	20	6%
CCCC(=O)NC(c1ccccc1Cl)c1c(O)ccc2ccccc12 (stereo not drawn)	?	-18%	-26%	?	-26	-14%
N=c1c(C(=O)NCC2CCCO2)cc2c(=O)n3ccccc3nc2n1Cc1ccccc1 (stereo not drawn)	-12%	-11%	-15%	1%	-22	-1%
